These sequences were tested on VDR:RXRa (NR concentration 270 nM, RXRa partner concentration 90 nM) (assay: PBM binding z-score (relative to random genomic background probes); higher = stronger binding; sequences stand for … in GC…GCGATTGACAGCGTAGAATGAAGG).
Protocol: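 Protein-binding microarray (Agilent 4x180K custom design, double-stranded 60-nt probes: 5' GC cap, 34-nt variable region, 24-nt constant primer region; full probe sequence given). Purified or IVT nuclear receptor:RXRα heterodimers (3:1 NR:RXRα, mostly 270:90 nM) or homodimers were incubated for 1 h in PBS with 2% milk and no ligand, then detected with Alexa488 antibodies. Fluorescence from o1-orientation probes (~5 replicates averaged) was converted to z-scores against 500 random hg19 background probes. Variable regions are seed direct-repeat (DR0–DR5) sites, all their single-nucleotide variants and half-site ablations.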
With ACTTACGGGTCAATGAGGTTATAGCACGCGTATA the PBM binding z-score was 7.74. GCTCGGAGAACAAGGTCAGAGCTTTGTCCGTAGA showed a PBM binding z-score of 1.5. For AGAATGAGGTTATACGTAGATCAGAGAAGAAAGT, the PBM binding z-score was 1.29. Sequence GCGACTGGGGCCAAGCAGGTTACCATAAGGTTGG has a PBM binding z-score of 0.713. GCATATAGGTAATACCAGGTGAAAGTCCGATTGT gave a PBM binding z-score of -0.00851. Work on TCAGACAGGTAAAGGTAACTCAGGTACGCAGTCG yielded a PBM binding z-score of 1.44. For CCGACTGGGGCAAGGTTACCAGAACGCACAGCCA, the PBM binding z-score was 0.0138. With TTACCAAGGTGAAGCTCGTTGATCCCTCTGTAGA the PBM binding z-score was -0.103. With CCTTACCGGTCACGAGGTTATAGCACGACGAGCG the PBM binding z-score was 2.17. In the case of AGTCAAAGTTCAGGACGAGGAAACGTAAAGCACG, the PBM binding z-score is reported as 2.2. For TAGCCTAGGTCATTCAGGGGCCAGTACAGAAAGC, the PBM binding z-score was 3.33. In the case of GCAGACAGGTGAACCGCAGGTAACTCAGGGTGGC, the PBM binding z-score is reported as 0.332. Sequence CCTACTGGGCCCAAGGTCATTGATTCCAATGCTC has a PBM binding z-score of 3. In the case of CGTCCAAGGTAAAGGTCAGTGAAAGAGACTCGAA, the PBM binding z-score is reported as 2.43. Work on CCGACTGGGGCAGAAAGATTACCATACCATCCGG yielded a PBM binding z-score of -0.535. Sequence GCTAGTTGGTCAATAAAAGGTCACACACCGGTCG has a PBM binding z-score of 4.16. Work on ACTAGTTGGTCAGCTAAGGTCACACACAATTCGG yielded a PBM binding z-score of 3.99. Sequence ATCTCTAGGTAACCAAGTTCGGTGAATGCCGAAC has a PBM binding z-score of 1.83. GCAGACAGGTGATACGCAGGTAACTCAGGGTGGC gave a PBM binding z-score of -0.655. Sequence ATATGTAGGTTATCAGGTCATTCAGTTTGCGCAT has a PBM binding z-score of 4.71. With CACGAAAGGTCGGTTGAGGTGAGTATACGGATAA the PBM binding z-score was 2.37. Sequence TCTTGTAGATCAATAGATGTTAAGAAAGTGCGCT has a PBM binding z-score of 0.468. Work on TTACCAAGGTGACAGGTCGTTGATGCACGCCTTG yielded a PBM binding z-score of 0.821. CGTCCAAGGTCAGTAGGTCAGTGAAAGCGACGTG gave a PBM binding z-score of 3.29. For TCATATAGGCAATACAGGTGAAAGTCGGCATCTA, the PBM binding z-score was 0.582. TGAATGAGGTTATAACATCAGGGAACGTTGCAAA gave a PBM binding z-score of 1.11. With AGAACGAGGGCACGCTGAGTTGATAGTAGAGTAG the PBM binding z-score was 2.38. In the case of CCTAGTGGGCCACGAAAGGTCATTGATTCAGTGA, the PBM binding z-score is reported as 4.05. Sequence CGTCCAAGGTCAAAGGTCAGTGCAGAGATGACGG has a PBM binding z-score of 6.57. GGAACGAGGGCATTCGAGTTGCTAGCATGGCGAT showed a PBM binding z-score of 2.71. AGAACGAGGGTACGCTGAGTTGATAGCAGAGTAG was tested, and the PBM binding z-score was 1.15. GCGACTGGGGCAAAGCAGGGTACCATAAGGTTGG showed a PBM binding z-score of -0.276. With CGTCAAAGTTTAAGGTAACGTAACAGAAAGCAGC the PBM binding z-score was 0.3. Sequence TCTTATAGATCAAGCAGGTTAAGAAAGCCTGAGT has a PBM binding z-score of 0.894. In the case of TCTCGGAGGACACGAAGGTCAGAGCGTTCCAGAG, the PBM binding z-score is reported as 2.42. CCTGCTAGGTCATGGTCATCTAATCTACAGTATG showed a PBM binding z-score of 1.89. With AGAATGAGGTTATTAAGATAAGGGAATTGCGGTC the PBM binding z-score was 1.3. CAAACTAGGTCAGGAGGTCAAAGTCCGCTTCCCG gave a PBM binding z-score of 5.18. ACTCGGAGGAAAAAGGTCAGAGCTACGCCAGTGA was tested, and the PBM binding z-score was 2.07. ATATGTAGGTTACATCCGGGTCATTGAGGCTATG was tested, and the PBM binding z-score was 5.02.
